Drawing on ChEMBL document CHEMBL1157539, “Thousands of chemical starting points for antimalarial lead identification” (Nature, 2010), this text covers Inhibition for 40 compounds.

The test concerns Plasmodium falciparum. Nature of the test: GSK_TCMDC: Inhibition of Plasmodium falciparum 3D7 in whole red blood cells, using parasite LDH activity as an index of growth. Test compounds present at 2uM. In kind it is functional.
`CCn1c(-c2nonc2N)nc2c(-c3cccc(NC(=O)Nc4cccc(Cl)c4)c3)ncc(OCCCN)c21.O=C(O)C(F)(F)F` had an Inhibition of 91%.
On to `Cc1ccc2[nH]c3c(c2c1)CC(C(=O)NCCC(C)C)NC31CCN(Cc2ccccc2)CC1` (stereo not given), for which the Inhibition is on record as 95%.
As for `Cc1cccn2c(=O)c3cc(C(=O)NCCN4CCOCC4)c(=N)n(CCc4ccccc4)c3nc12`, the Inhibition came out at 100%.
In the case of `COc1ccc2nccc([C@@H](O)CN3CCC(NC(=O)c4cc5ccccc5[nH]4)CC3)c2c1.CS(=O)(=O)O`, the Inhibition is 96%.
As for `Cc1ccc(C(=O)Nc2cccc(CN3CCCN(Cc4ccc(O)cc4)CC3)c2)s1.O=C(O)C(F)(F)F`, the Inhibition was 90%.
`COc1ccc2nc(-c3ccccc3)cc(NCCN(C)C)c2c1` yielded an Inhibition of 100%.
The figure for `CCCC(CNCc1ccc(Cl)c(C(F)(F)F)c1)CNc1nc2cnccc2[nH]1.Cl` (stereo not given) is 99%.
For `O=C(Nc1ccccc1N1CCOCC1)c1ncoc1-c1ccccc1C(F)(F)F`, the Inhibition is listed as 89%.
Compound `O=C(Nc1ccc(C(=O)N2CCN(CCN3CCN(c4cccc(C(F)(F)F)c4)CC3)CC2)cc1)c1ccc(C(F)(F)F)cc1` gave an Inhibition of 95%.
On to `O=C(Nc1cccc(CN2CCCN(Cc3ccc(O)cc3)CC2)c1)c1ccc2ccccc2n1.O=C(O)C(F)(F)F`, for which the Inhibition was determined as 90%.
As for `Cc1ccc(C)c(Cn2ccc3nc(Cl)nc(Cl)c32)c1`, the Inhibition was determined as 95%.
In turn, `O=C(Nc1cccc(C(F)(F)F)c1)Nc1ccc2nonc2c1` showed an Inhibition of 98%.
`CCCCCC(=O)N1CCOC(CCN2CCC(c3ccccc3)CC2)(c2ccc(Cl)c(Cl)c2)C1` (stereo not given): the Inhibition came out at 89%.
Take `CCN(CC)c1nc(-c2ccccc2)cc(-c2ccccc2)c1C#N`: the Inhibition amounted to 100%.
In turn, `COc1ccc2[nH]cc(C3CCN(CCCCCNC(=O)c4ccc(-c5ccccc5)cc4)CC3)c2c1` showed an Inhibition of 96%.
For `CN(C)CCOc1cc(NC(=O)Nc2ccc(Cl)cc2C(F)(F)F)ccc1I`, the Inhibition is reported as 96%.
In the case of `O=C(/C=C/c1ccc(Cl)cc1)NCCCCCN1CCC(C(=O)Nc2ccc(Cl)c(Cl)c2)CC1` it was 100%.
In the case of `Cc1cc(C2CCN(CCCCNC(=O)c3ccc(-c4ccc(C(F)(F)F)cc4)cc3)CC2)c(C)cc1OCC#N` it was 100%; in that of `O=C(Nc1cccc(-c2ccc(-c3nc4cc(F)ccc4[nH]3)s2)c1)c1ccncc1`, 96%; in that of `COc1cc2nc(NCCc3ccccc3)nc(N(C)Cc3ccccc3)c2cc1OC`, 96%.
Take `COc1cc(CCNC(=N)/C=C/c2ccc(Cl)cc2)ccc1Cl.Cl`: the Inhibition amounted to 100%.
Compound `Cc1nc(O)c2c(ccc3ccc(CNc4ccc(C(=O)N[C@@H](CCC(=O)O)C(=O)O)cc4)cc32)n1` registered an Inhibition of 89%.
The figure for `COc1ccc(C(=O)NCC(C)(C)c2nc(-c3ccc(Cl)c(O)c3)c(-c3ccncc3)[nH]2)cc1OCCN(C(C)C)C(C)C.Cl` is 100%; for `Cc1oc(-c2ccccc2)nc1CCOc1ccc(C[C@H](Nc2ccccc2C(=O)c2ccccc2)C(=O)NCc2ccccn2)cc1` it is 88%.
The figure for `CC(C)(C)c1ccc(NC(=O)c2cccc(CN3CCCN(Cc4ccsc4)CC3)c2)cc1.O=C(O)C(F)(F)F` is 96%; for `NC(=O)c1cccc(C(=O)Nc2ccc(-c3cccc(-c4nc5cc(C(F)(F)F)ccc5[nH]4)c3)cc2)c1` it is 100%.
Regarding `COc1ccccc1-c1cc(C(=O)N2CCN(S(=O)(=O)c3ccc(C)cc3)CC2)[nH]n1`, the Inhibition turned out to be 88%.
`CS(=O)(=O)c1cccc(-c2ccc3oc(C(N)=O)c(NC(=O)c4cccs4)c3c2)c1` had an Inhibition of 86%.
`CCOc1ccccc1C=CC(=O)Nc1ccc2nc(N3CCN(C)CC3)cc(C)c2c1` had an Inhibition of 100%.
In the case of `CCOC(=O)c1cc(C(=O)NCCCCN2CCC(c3cn(C)c4ccccc34)CC2)ccc1-c1ccc(C(F)(F)F)cc1` it was 91%; in that of `Cc1nc2nc(N)nc(N)c2c(C)c1Cc1ccccc1I.Cl`, 96%.
In turn, `O=C(O)C(F)(F)F.OC1CCCN(Cc2ccc(-c3cccc(-c4nc5cc(F)ccc5[nH]4)c3)cc2)C1` (stereo not given) displayed an Inhibition of 99%.
The compound `O=C(Nc1ccc(Cl)c(Cl)c1)N[C@H]1CCN(CCCCCNC(=O)C2CC2c2ccc(Cl)c(Cl)c2)C1` (stereo not given in full) came in with an Inhibition of 93%.
Compound `CC(C)CCNC(=O)c1cnc2c(O)cccc2c1Nc1cccc(NC(=O)c2ccc(F)cc2)c1.O=C(O)C(F)(F)F` showed an Inhibition of 93%.
`CCCCCCn1c(Sc2ccc(C#N)c([N+](=O)[O-])c2)nnc1-c1cc(OC)cc(OC)c1` returned an Inhibition of 95%.
The compound `Cc1cc(=NN=CC=Cc2ccccc2)c2ccccc2[nH]1` had an Inhibition of 100%.
In turn, `CC12CCC(CN(CC(O)Cn3c4ccccc4c4cc(I)ccc43)C1)C2(C)C.Cl` (stereo not given) returned an Inhibition of 94%.
As for `O=C(Nc1ccc2c(c1)CCC2)c1ccc(CN2CCCN(Cc3cccc(O)c3)CC2)cc1.O=C(O)C(F)(F)F`, the Inhibition came to 88%.
`COc1ccc2ncc(Cl)c(NCC3(O)CCC(NCc4ccc5c(n4)NC(=O)CS5)CC3)c2n1.Cl` (stereo not given) returned an Inhibition of 96%.
`CC(=O)NCCNCc1cccc(C(=O)NCc2cccc(C(F)(F)F)c2)c1` gave an Inhibition of 95%.
